Source: PubChem BioAssay
Nrf2 ARE act: qHTS of Nrf2 Activators | AREc32 ARE-luciferase reporter (MCF7-derived line), luminescence, 24 h | Potency, µM (titrated, usually from 46.1 µM), for the others: at the highest dose activation, actives largely listed as activators | 0.31% of 410,000 active | AID 624171, 2012; further: potency means the concentration at half of the fitted maximal effect; % of control where 0% means no effect; nearly all actives have a fitted effect of over 65% in size
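Steps: seed AREc32_Fluc cells (1000/well, 5% FBS OPTI-MEM); incubate overnight at 37 deg C; add 23 nL compound; incubate 24 hr; add Steady-Glo; hold 30 min RT; read luminescence.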
DRD3 agonist: qHTS of D3 Dopamine Receptor Agonist: qHTS | max activation, % | D3R DiscoveRx beta-arrestin cells, luminescence, 90 min | 0.58% of 410,000 active | D(3) dopamine receptor (Homo sapiens), P35462; in the data active means max activation above about 30%; further: 0% is about no effect
Target sequence (P35462 whole entry, looked up): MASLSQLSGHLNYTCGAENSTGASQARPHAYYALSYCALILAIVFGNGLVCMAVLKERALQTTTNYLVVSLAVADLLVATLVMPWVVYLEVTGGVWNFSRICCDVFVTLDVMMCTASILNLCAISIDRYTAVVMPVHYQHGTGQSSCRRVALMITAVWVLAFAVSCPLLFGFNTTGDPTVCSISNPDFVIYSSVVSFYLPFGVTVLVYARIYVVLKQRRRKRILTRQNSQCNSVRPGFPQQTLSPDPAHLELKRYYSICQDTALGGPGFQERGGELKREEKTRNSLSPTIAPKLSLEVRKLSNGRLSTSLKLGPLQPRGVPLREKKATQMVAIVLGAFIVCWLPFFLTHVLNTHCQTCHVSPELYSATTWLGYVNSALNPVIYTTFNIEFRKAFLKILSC
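Agonist-mode cell screen: cells plated at 1500/well and incubated overnight at 37 °C, then exposed to library compounds for 90 min at 37 °C. Detection reagent was added for 30–60 min at room temperature, and luminescence was read.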
DRD3 antagonist: qHTS of D3 Dopamine Receptor Antagonist: qHTS | D(3) dopamine receptor (Homo sapiens), P35462 | D3R cells, DiscoveRx beta-arrestin luminescence, antagonist mode; hits give low values | max response, negative = inhibition, % | 2.5% of 360,000 active | AID 652054, 2013; in the data active means max response below about -50%; inconclusive means no clear call, values can overlap the other calls; further: on the % scale 0 is the no-effect control and ±100 the full control effect
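Cells expressing the human receptor were seeded at 1500 cells/well, incubated overnight at 37 degrees C in 5% CO2, then exposed to library compounds with dopamine controls for 90 minutes at 37 degrees C before luminescent detection.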
Glioma ERSR ind: qHTS for Inducers of the Endoplasmic Reticulum Stress Response (ERSR) in Human Glioma: qHTS; U87-MG GRP78 promoter luciferase reporter, 16 h; Potency, µM, for the others: at the highest dose activation, actives largely listed as activators; 0.02% of 420,000 active; AID 602332, 2012; further: potency means the concentration at half of the fitted maximal effect; series mostly up to about 76 µM; % of control where 0% means no effect; nearly all actives have a fitted effect of over 35% in size
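Stably transfected U87-MG human glioma cells carrying a GRP78-based luminescent sensor were seeded at 1000 cells/well, pin-dosed with compounds and incubated 16 h. Luciferase reagent was then added, and end-point luminescence was read after 10 min at room temperature.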
The depositor's hits bear a star; u = inconclusive; x = no result given; ! = not active in a repeat; [ ] = another dose, or the depositor's remark. The list is not random: actives were taken first. Their share in the collection is about 3%. Unless noted, the call rests on the fitted dose curve; in most records, active means well fitted curve in the direction sought with a large enough effect; inconclusive means small, poorly fitted or top-dose-only effect, or another doubt; inactive means no such curve, though single readings can be large; an effect the other way counts as inactive or inconclusive.

SMILES | Nrf2 ARE act | DRD3 agonist | DRD3 antagonist | Glioma ERSR ind
Cc1cnc(-n2ncc(C(=O)NCCN3CCOCC3)c2-c2cccs2)nc1-c1ccc(F)cc1 | x | x | x | -2%
COc1cccc(CC2(CO)CCN(Cc3ccc4cccc(F)c4n3)CC2)c1 | 3% | -17 | -82* | -7%
CCCCCC(=O)NNC(=O)c1ccc(-c2ccccc2)cc1 | 0% | 36* | 30 | -2%
C=CCNCCCCOc1ccc(Br)cc1C | 4% | -17 | u | -8%
COC(=O)[C@]1(Cc2ccccc2)N[C@H](CN(C)C(C)=O)[C@@H]2C(=O)N(Cc3ccccc3)C(=O)[C@@H]21 | 1% | -33 | -53* | -1%
O=C(c1cc(Br)c(Br)s1)N1CCN(C/C=C/c2ccccc2)CC1 | 0% | 3 | -78* | -4%
C=C1C=C(C(F)F)n2ncc(C(=O)N3CCN(c4ccccc4)CC3)c2N1 | x | x | x | -2%
CCN(N=O)c1ccc(/C=C2\C=Cc3ccccc32)cc1 | x | x | x | -2%
O=C(COC(=O)c1ccccc1C(=O)c1ccc(Cl)c([N+](=O)[O-])c1)NC1CC1 | u | -18 | -66* | -14%
Clc1ccc(N2CCN(Cc3cc4ccccn4n3)CC2)cc1 | x | x | x | -5%
COc1ccc([C@H]2CC(=O)C=C(c3cc4ccccc4s3)C2)cc1OC | 0% | 32* | 51 | -3%
COc1ccc(C(=O)Nc2cccc(OCc3cc(=O)n4c5c(sc4n3)CCCC5)c2)cc1OC | -1% | 3 | x | 1%
COc1ccc(Cl)cc1Cn1c(C)c(C(=O)NCc2cccc(C(F)(F)F)c2)sc1=O | 1% | -4 | -60* | -1%
C=CCSc1nnc(C2CCCN(Cc3ccccc3O)C2)n1C (configuration not stated) | x | x | x | -2%
O=C1c2ccccc2C(=O)N1CCc1csc(-c2ccccc2)n1 | 3% | -4 | -1 | 5%
CC(C)C1N=C(c2ccc3c(c2)OCO3)CC(c2ccccc2O)N1 (configuration not stated) | u | -8 | -8 | u
O=C(CCC(=O)N/N=C/c1cc(Cl)cc(Cl)c1O)NCc1ccccc1 | 0% | -7 | -54* | -2%
O=C(Cn1c2[n+](c3ccc(C(F)(F)F)cc31)CCCCC2)c1ccc2c(c1)OCCO2 | -1% | -3 | u | -1%
CNCCCOc1ccc2c(c1)CCC2 | 3% | -9 | 1 | -4%
C=CCN1CCc2c(cc(O)c(O)c2Cl)C(c2ccccc2)C1 (configuration not stated) | 1% | 97* | 0 | -2%
Cc1ccc(C)c(C(=O)C(C)OC(=O)c2cccn2C)c1 (configuration not stated) | 0% | -1 | -51* | 3%
O=C(NCC(c1ccco1)S(=O)(=O)c1ccc(Cl)cc1)c1ccccc1F (configuration not stated) | 5% | 10 | x | -1%
COc1ccc(OC)c(S(=O)(=O)N2CCN(c3ccccc3)CC2)c1 | 0% | 5 | 4 | -2%
O=C1CCC[C@@H]2C[C@@]3(C[C@@H]4CCN1[C@H]24)Nc1cc([N+](=O)[O-])ccc1NC3=NC1CCCCC1 | 3% | -43 | u | -2%
Cc1nc(N2CCN(Cc3ccc4c(c3)OCO4)CC2)nc2c1C(=O)CC(c1ccco1)C2 (configuration not stated) | 3% | -51 | -72* | -2%
SMILES | Nrf2 ARE act | DRD3 agonist | DRD3 antagonist | Glioma ERSR ind
COc1cccc(Cn2ccn(-c3ccc(F)cc3)c(=O)c2=O)c1 | -1% | 2 | x | -2%
O=C(NCc1ccc(F)cc1)c1cc(C2CCCCN2S(=O)(=O)c2ccccc2)on1 (configuration not stated) | 0%[9.22 µM] | 8 | 11 | -4%
CCN1CCCC1CNC(=O)c1ccc(Sc2ccc(F)cc2)c([N+](=O)[O-])c1 (configuration not stated) | 3% | -8 | -77* | -1%
Cc1ccc(NC(=O)Cn2nnc(C(=O)Nc3ccc(C)c(C)c3)c2N)cc1 | -1% | -7 | -66* | 5%
O=C(Nc1ccccc1C(=O)N1CCN(Cc2ccccc2)CC1)c1ccc(F)cc1 | 3% | -10 | -15 | -2%
Brc1cccc(-c2nc(-c3ccncc3)no2)c1 | 11µM* | 5 | 43 | 1%
CCOC(=O)N/N=C\C=C\c1ccco1 | u | -10 | -10 | 3%
CC(C)=CCC/C(C)=C\CC/C(C)=C\CC/C(C)=C\CC1=C(C)C(=O)c2ccccc2C1=O | x | x | x | -4%
COc1ccc(C(=O)C(CCC(CNC(C)(C)C)C(=O)c2ccc(OC)cc2)CNC(C)(C)C)cc1 (configuration not stated) | u | -17 | -55* | -13%
O=C(Cn1cncn1)N1CCOc2ccc(CN3CCN(c4ccccc4)CC3)cc2C1 | x | x | x | -5%
O=C(Nc1ccccc1Cl)c1c(F)c(F)c(F)c(F)c1F | u | -5 | -62* | -6%
NC(=O)OC[C@@H]1[C@H](NC(=O)/C(=N/OCC(=O)O)c2csc(N)n2)C(=O)N1S(=O)(=O)O | x | x | x | -2%
C=CCOc1ccc(C2C(C(=O)c3cccs3)=C(O)C(=O)N2c2nnc(C)s2)cc1 (configuration not stated) | 0% | -13 | -63* | u
COc1cc(/C=C/c2ccc3c(Br)cc(Br)c(O)c3n2)ccc1O | u | -27 | -91* | 28µM*
CC(=O)N(C)C1=C(N2CCOCC2)C(=O)c2ccccc2C1=O | -2% | -33 | -57* | -16%
NC(N)=Nc1nc(CCN2C(=O)c3ccccc3C2=O)cs1 | -1% | 48* | 22 | -7%
O=C1CSC(c2cccc([N+](=O)[O-])c2)N1CCN1CCCCC1 (configuration not stated) | 0% | 0 | u | -2%
CC(C)(C)NC(=O)[C@H]1CC[C@H]2[C@@H]3CC=C4C=C(C(=O)O)CC[C@]4(C)[C@H]3CC[C@]12C | x | -3 | x | x
Cc1ccc(Sc2ccc(CN3CCCC3)cc2[N+](=O)[O-])cc1 | 18% | -20 | -79* | 0%
CCn1c(C(=O)O)c(CC(=O)NC2CCCCCC2)c2ccccc21 | 0% | 7 | -89* | -4%
CCOc1ccc2nc(N(CCCN(C)C)C(=O)c3ccc4c(c3)CCCC4)sc2c1 | 4% | -23 | -84* | -6%
CC(C)Cc1nc2cc(NS(=O)(=O)N(C)C)cc(C(=O)N3CCOc4ccccc4C3)c2n1C | x | x | x | -1%
COc1ccc(-n2c(CNC(=O)c3cccc4ccccc34)nnc2SC)cc1 | x | x | x | -2%
CCOC(=O)c1cc(C)n(CC2CCC(C(=O)Nc3ccc(OC)cc3)CC2)c1C (configuration not stated) | 1% | 30* | x | 1%
CN(C)CCOC(c1ccc(Cl)cc1)c1ccccn1 (configuration not stated) | 3% | 41*! | -2 | -3%
